{"source": "ChEMBL document CHEMBL3988442", "about": "“University of Dundee, Small-Polar-MMV Screening Library” (2021)", "note": "In all, about 38,000 compounds went through this assay and about 1,200 (3.2%) showed an effect of 50% or more. The median lay at about -58%. Shown is part of a subset that was picked to be rich in strong results.", "data": [{"system": "Plasmodium falciparum", "test": "Calibr Malaria Delayed Death Assay SOP", "assay_type": "functional, organism-based", "set-up": "scale not given: in the data most compounds retested in dose-response had high values", "details": "concentration 4.99e-06 (unit not given; other assays of the set use mol/L)", "units": {"Percent Effect": "%"}, "values": [{"smiles": "CSCc1cc(F)ccc1CNCc1ccncc1", "Percent Effect": -80.12}, {"smiles": "O=C(C1CC=CC1)N1C[C@H]2CN(Cc3ccncc3)C(=O)[C@H]2C1.O=C(O)C(F)(F)F", "Percent Effect": -118.6}, {"smiles": "COc1ccc(-c2cnc(NC(C)=O)[nH]2)cc1", "Percent Effect": -138}, {"smiles": "COC[C@@H]1CCC[C@@]12CN(C(=O)C1CCOCC1)CCO2", "Percent Effect": -66.15}, {"smiles": "Cc1nnc(SC2CCc3ccccc3NC2=O)o1", "note": "(stereo unspecified)", "Percent Effect": -88.91}, {"smiles": "COC(=O)NCC(=O)NCC(C)(C)c1cccc(C(F)(F)F)c1", "Percent Effect": 46.67}, {"smiles": "Cc1cc(C)n(C2CN(CC(O)c3cc(F)ccc3F)C2)n1", "note": "(stereo unspecified)", "Percent Effect": 84.13}, {"smiles": "Cc1nc(CNC(=O)Nc2cc(C(F)(F)F)c[nH]c2=O)cs1", "Percent Effect": -139.2}, {"smiles": "Cc1nn(C)c(N(C)C)c1CNCC(O)c1ccccc1", "note": "(stereo unspecified)", "Percent Effect": -52.78}, {"smiles": "Cc1ccc(CN2C[C@@H](c3ccccc3)[C@@]3(CCNC3=O)C2)o1", "Percent Effect": -6.391}, {"smiles": "Clc1ccccc1C1(c2ccnc(-c3ccncc3)n2)CCNCC1", "Percent Effect": 82.92}, {"smiles": "COc1ccccc1OC1CN(C(=O)Cc2c(C)nc3ccccn23)C1", "Percent Effect": -26.12}, {"smiles": "O=S(=O)(NCc1ccc(S(=O)(=O)N2CCCC2)s1)c1ccc(Cl)cc1", "Percent Effect": -58.72}, {"smiles": "CN1CCC(N(Cc2ccco2)S(=O)(=O)c2cc(Br)ccc2Br)CC1", "Percent Effect": 75.01}, {"smiles": "CC(=O)N1CC(C)CN(C(=O)c2cnccn2)c2ccccc21", "note": "(stereo unspecified)", "Percent Effect": -30.69}, {"smiles": "COc1ccc(CN(CCC#N)CCN2CCOCC2)cc1OC", "Percent Effect": -48.91}, {"smiles": "c1cncc(NCCNC2CCCNC2)c1", "note": "(stereo unspecified)", "Percent Effect": -4.225}, {"smiles": "CCc1cc(CNC(=O)N2Cc3ccccc3N(C)CC2C)on1", "note": "(stereo unspecified)", "Percent Effect": -73.36}, {"smiles": "Cc1cc(C)n2c(CCCNS(=O)(=O)c3cccs3)nnc2n1", "Percent Effect": -65.33}, {"smiles": "[O-][S+](CCN1CCc2[nH]nc(C(F)(F)F)c2C1)c1ccccc1", "note": "(stereo unspecified)", "Percent Effect": -19.45}, {"smiles": "O=C1CC(CNc2cncc(Cl)n2)c2ccccc2N1", "note": "(stereo unspecified)", "Percent Effect": 64.58}, {"smiles": "COc1ccc(CN2CC(=O)N(c3ccc(C)cc3)CC2C)cc1O", "note": "(stereo unspecified)", "Percent Effect": -98.66}, {"smiles": "CC(C)[C@H]1CN(S(=O)(=O)c2cccnc2)C[C@@H]1N", "Percent Effect": -121.7}, {"smiles": "Cc1csc(CNCC(C)c2nc3ccccc3o2)n1", "note": "(stereo unspecified)", "Percent Effect": -35.1}, {"smiles": "Cc1cccc(C(C(=O)NCC2(O)CCCCC2)N(C)C)c1", "note": "(stereo unspecified)", "Percent Effect": -49.85}, {"smiles": "CN1CCN(c2ccccc2CNC(=O)Cc2cccc(F)c2)CC1", "Percent Effect": 77.21}, {"smiles": "CCC(C)C(=O)N(CC(=O)OC)c1cccc(C)n1", "note": "(stereo unspecified)", "Percent Effect": -66.48}, {"smiles": "Cl.Cl.OC(CN1CCN(Cc2cc(F)ccc2F)CC1)C1CC1", "note": "(stereo unspecified)", "Percent Effect": 0.4009}, {"smiles": "COc1ccc(-c2csc3c2c(N)nc(=O)n3CCN(C)C)cc1", "Percent Effect": -27.97}, {"smiles": "O=C(O)C(F)(F)F.O=C(O)C(F)(F)F.c1cncc(C2COC3(CCN(Cc4ccsc4)CC3)C2)c1", "note": "(stereo unspecified)", "Percent Effect": 12.38}, {"smiles": "CN(C)c1nc2c(c(NCc3cc(O)ncn3)n1)CCCC2", "Percent Effect": 89.31}, {"smiles": "O=S(=O)(CC1CCCCO1)Nc1c(F)cccc1-n1cccn1", "note": "(stereo unspecified)", "Percent Effect": -6.246}, {"smiles": "CCOc1cccc(C(C)NC(=O)N2CCC(C(N)=O)CC2)c1", "note": "(stereo unspecified)", "Percent Effect": -34.65}, {"smiles": "CCc1nc(CN2CCCC2C(=O)NC)cs1", "note": "(stereo unspecified)", "Percent Effect": -71.78}, {"smiles": "CN(C)S(=O)(=O)N1CC[C@]2(O)CCN(CCc3cccc(F)c3)C[C@@H]2C1", "Percent Effect": 52.04}, {"smiles": "Cc1cccc(NC(=O)c2ccc(OCc3nnnn3C)cc2)n1", "Percent Effect": -114.2}, {"smiles": "O[C@@]1(CN2CCN(Cc3ccncc3)CC2)CCCN2CCCC[C@@H]21", "Percent Effect": -71.07}, {"smiles": "CCOc1ccnc(N2CCCN(c3nc(CC)ns3)CC2)n1", "Percent Effect": -65.97}, {"smiles": "Cc1ccc(C)c(OC2CCN(C(=O)NCC(=O)N3CCCC3)CC2)c1", "Percent Effect": -83.87}, {"smiles": "O=C1CC(NS(=O)(=O)c2ccc3ccccc3c2)CN1", "note": "(stereo unspecified)", "Percent Effect": -65.16}, {"smiles": "CS(=O)(=O)CCNC(=O)Nc1sc2ccccc2c1Cl", "Percent Effect": -106.1}, {"smiles": "O=C(O)c1cn2cc(C(F)(F)F)ccc2n1", "Percent Effect": -36.42}, {"smiles": "Cc1nccn1CCCN1CCCC(c2ccccc2)C1", "note": "(stereo unspecified)", "Percent Effect": 77.62}, {"smiles": "NC(=O)c1ccc(CN2CCCC(N3CCCCCC3)C2)cc1", "note": "(stereo unspecified)", "Percent Effect": -140}, {"smiles": "O=C(c1cnccn1)N1CCCC(c2cccc(-n3ccnc3)n2)C1", "note": "(stereo unspecified)", "Percent Effect": -38.64}, {"smiles": "O=C(c1cc(F)cc2[nH]cnc12)N1CCCCC1Cn1cccn1", "note": "(stereo unspecified)", "Percent Effect": -30.08}, {"smiles": "Fc1cccc(C(NCc2ncc[nH]2)c2ccccn2)c1", "note": "(stereo unspecified)", "Percent Effect": 91.42}, {"smiles": "Cc1ccc(C(=O)N2CCCCC2CN(C)C)cc1", "note": "(stereo unspecified)", "Percent Effect": -61.09}, {"smiles": "OCCN1CCN(Cc2cc(Cl)cc3cccnc23)CC1", "Percent Effect": -35.44}, {"smiles": "CC(C)(C)OC(=O)N1CCCN(c2nnc(Br)s2)CC1", "Percent Effect": -110}, {"smiles": "O=C(O)C(F)(F)F.O=C(O)C(F)(F)F.c1cc2nc(C3CCN(CC4CC4)CC3)nn2cc1N1CCCC1", "Percent Effect": -27.34}, {"smiles": "CN(C)C1(CNC(=O)c2c(O)cc(Cl)cc2Cl)CCOCC1", "Percent Effect": -157.7}, {"smiles": "COc1cccc(CN2CC[C@H](c3nnc(C)o3)C2)c1", "Percent Effect": -103.2}, {"smiles": "COc1cc2c(cc1CN1CCCCC1CN1CCOCC1)CCC2", "note": "(stereo unspecified)", "Percent Effect": 64.85}, {"smiles": "Fc1cnc(N2CC[C@@H](N3CCOCC3)[C@@H]2Cc2ccccc2)nc1", "Percent Effect": -55.08}, {"smiles": "NC(=O)C1CCN(CCCNC(=O)Nc2nncs2)CC1", "Percent Effect": -69.85}, {"smiles": "COCCN1CCC2(CC1)CC(NCc1ccc(C)s1)c1ccccc12.O=C(O)C(F)(F)F.O=C(O)C(F)(F)F", "note": "(stereo unspecified)", "Percent Effect": 76.07}, {"smiles": "O=C(NCCn1cccn1)c1ccn(-c2cccc(F)c2)n1", "Percent Effect": -72.56}, {"smiles": "CC1CCN(Cc2ccc(CNC(=O)c3ccn(C)c(=O)c3)cc2)CC1", "Percent Effect": -16.27}, {"smiles": "CCn1cc(CNCC(c2ccc(Cl)cc2)n2cccn2)cn1", "note": "(stereo unspecified)", "Percent Effect": 59.81}, {"smiles": "Cn1cc(CCNC(=O)c2cc3ccccc3nc2N2CCCC2)cn1", "Percent Effect": -91.24}, {"smiles": "CC(C)(O)CSCCNC(=O)c1ccc(F)cc1Cl", "Percent Effect": -61.07}, {"smiles": "COc1cc(C2CC(=O)Nc3c2nc2n3CCCC2)cc(OC)c1O", "note": "(stereo unspecified)", "Percent Effect": -209}, {"smiles": "CCn1ncc2c1CCCC2NCC1=Cc2ccccc2OC1", "note": "(stereo unspecified)", "Percent Effect": -139.8}, {"smiles": "Cc1sc2nc(C(F)(F)F)nc(N3CCCN(C)CC3)c2c1C", "Percent Effect": 75.15}, {"smiles": "COc1cc(Cl)c(CN2CCC(C(N)=O)C2)cc1Cl", "note": "(stereo unspecified)", "Percent Effect": 3.59}]}]}
